Source: PubChem BioAssay (National Center for Advancing Translational Sciences (NCATS))
This is a sample that favours compounds with a hit; in the whole collection about 11% have one here.
HCV inhibitor: blocks hepatitis C virus; Huh7.5.1 HCVcc-Cre infection, luciferase reporter, 44 h; Potency, µM (series often up to 41.8 µM), inactives show top-dose activity change, negative = inhibition, hits mostly inhibitors; 3.4% of 340,000 active; AID 651820; also: % is scaled to controls: 0 for no effect and ±100 for the full control effect
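A cell-based infection assay in which seeded cells (1,000 per well) receive test compound after 4 h, are inoculated with HCVcc-Cre at approximately 0.5 moi, and are incubated 44 h before luminescence detection.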
Pf growth 96h: P. falciparum growth inhibition at 96 hours. P. falciparum luciferase reporter growth, 96 h. Potency, µM (titrated, usually from 28.7 µM), for the others: at the highest dose activity change, negative = inhibition, hits mostly inhibitors. 6.9% of 320,000 active. AID 504834; also: % is scaled to controls: 0 for no effect and ±100 for the full control effect
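Readout is luminescence from an integrated firefly luciferase in P. falciparum. Red cells, 2% hematocrit and 0.05% parasitemia final, were cultured with compound through two parasite generations (96 hours) at 37 C, 5% CO2.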
VACV mCherry inh: inhibitors of vaccinia virus infection (mCherry reporter signal) | Vaccinia virus mCherry reporter infection, fluorescence | Potency, µM (series often up to 36.5 µM), for the others: at the top dose activity change, negative = inhibition, most hits filed as inhibitors | 0.63% of 310,000 active | AID 720579; calls by dose curve; tested in A549 cells; also: % is scaled to controls: 0 for no effect and ±100 for the full control effect; nearly all actives have a fitted effect of over 35% in size
Pf growth 48h: inhibits P. falciparum growth in the first generation, 48 h; 5.9% of 310,000 active; P. falciparum luciferase growth in erythrocytes, 48 h; AID 504832; Potency, µM (top dose mostly 28.7 µM), without a hit: top-dose activity change, negative = inhibition, actives largely listed as inhibitors; also: % is scaled to controls: 0 for no effect and ±100 for the full control effect
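In quantitative HTS format, infected erythrocytes bearing luciferase-reporter parasites were treated for a single generation at 37 C. Luminescence after adding detection reagent served as the growth measure.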
NS1 function inh: blocks influenza NS1 protein function; Potency, µM (top dose mostly 46.1 µM), without a hit: at the highest dose activity, positive = more growth; 0.4% of 270,000 active; AID 2326; calls by dose curve; also: actives are rising curves; nearly all actives have a fitted effect of over 50% in size
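Recovery from NS1-induced slow growth read by OD600 in budding yeast switched to galactose assay medium (pH 6.0, -URA) at 1:100 dilution. Compound 23 nl per well; the matching strain lacking NS1 serves as control.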
VACV Venus inh: inhibitors of vaccinia virus (Venus reporter); Vaccinia virus Venus reporter expression, fluorescence; Potency, µM (highest dose often 36.5 µM), inactives show at the top dose activity change, negative = inhibition, hits mostly inhibitors; 0.46% of 330,000 active; calls by dose curve; tested in A549 cells; also: % is scaled to controls: 0 for no effect and ±100 for the full control effect; nearly all actives have a fitted effect of over 30% in size
The depositor's hits bear a star; i = inactive; ? = inconclusive; nt = no result given. Unless noted, calls follow the shape of the dose curve; as a rule, active = well fitted inhibition curve with a large enough effect; inconclusive = small, poorly fitted or top-dose-only effect, or another doubt; inactive = no such curve, though single readings can be large or run the other way. Potency is read from the fitted curve at half-maximal effect.

SMILES	HCV inhibitor	Pf growth 96h	VACV mCherry inh	Pf growth 48h	NS1 function inh	VACV Venus inh
CC(C)CC(N)c1cn([C@@H](CCC(=O)O)C(=O)N2CCNCC2)nn1 (stereo not given in full)	28.2%	0.0%	i	52.7%	2.6%	-5.2%
CCCCC1CCCC12NC(=O)NC2=O (stereo not given)	1.0%	51.2%	-6.9%	30.3%	1.9%	-5.6%
C/C(=N\Nc1nc(C)cc(-c2ccccc2)n1)c1ccc(C)o1	?	1.04µM*	?	13.1µM*	13.9%	-20.2%
COc1cc(NC(=O)C2CC(=O)NC3=C2C(=O)CCC3)cc(OC)c1 (stereo not given)	11.4%	35.4%	nt	10.1%	-0.6%	nt
O=C(Nc1nc(-c2ccccc2)cs1)c1ccccc1F	-4.2%	13.1µM*	-12.8%	52.1%	4.0%	-11.7%
O=C(CSCc1ccc([N+](=O)[O-])cc1)NC1CC1	10.3%	13.1µM*	-12.0%	-3.0%	18.9%	-7.0%
CC(C)(C)c1ccc(C(=O)NCC(=O)N2CCCC2)cc1	27.2%	-2.4%	-8.2%	7.6%	-1.1%	-1.1%
CCC(C)NC(=O)C1CC(c2cccc(OC)c2)=NO1 (stereo not given)	11.9%	10.4µM*	nt	9.3%	-0.3%	nt
COc1cccc(-c2c(NC(=O)c3ccco3)oc3ccccc3c2=O)c1	0.316µM*	40.2%	10.9%	11.5%	-16.0%	-2.3%
O=C(NCc1ccccc1)c1cccc(COc2ccc(Cl)cc2)c1	?	375.5%	-5.5%	138.1%	-57.2%	-18.0%
CC/C(=N\Nc1ccnc2cc(Cl)ccc12)c1ccc(O)cc1	?	1.31µM*	?	1.65µM*	-40.3%	-11.5%
CC1=C(c2ccc(C)cc2)S(=O)(=O)N(Cc2ccc(C(=O)NCc3ccccc3F)cc2)C1=O	nt	nt	-17.8%	nt	nt	-7.5%
CCOC(=O)c1ccc(NC(=O)CCc2nc(-c3ccccc3)no2)cc1	?	13.1µM*	-24.4%	0.0%	-58.8%	-27.6%
CCCCCn1c(CN2CC(C)OC(C)C2)nc2c1c(=O)n(C)c(=O)n2C (stereo not given)	21.0%	0.7%	-5.3%	3.1%	-5.7%	-5.9%
CC[C@]12c3[nH]c4cc(-c5ccco5)ccc4c3CCN1C(=O)[C@@H](CC(=O)NCc1ccc(OC)c(OC)c1)C[C@@H]2C(=O)N1CCN(C(=O)C2CC2)CC1	-7.5%	nt	-12.0%	nt	nt	?
Cc1cc2c(c(C)c1Cl)C(c1ccc3c(c1)OCO3)CC(=O)O2 (stereo not given)	1.9%	nt	-15.5%	nt	nt	-19.9%
COc1cccc(NC(=O)CN(C)C(=O)/C=C/c2ccc3ccccc3n2)c1	4.9%	?	-8.8%	11.7µM*	nt	-22.9%
Cc1ccc(S(=O)(=O)N(C)C)cc1NC(=O)c1cncc(Br)c1	?	13.1µM*	6.31µM*	13.1µM*	3.5%	8.91µM*
CCOC(=O)C1CCN(Cc2ccc(F)cc2)CC1	11.9%	nt	nt	-7.3%	1.6%	nt
C=Cn1c(P(=S)(N2CCOCC2)N2CCOCC2)cc2c1CCCC2	?	21.2%	?	11.7µM*	0.1%	-8.2%
COc1ccc(C(=O)Nc2ccc(S(=O)(=O)N(C)c3ccccc3)cc2)cc1	12.6µM*	nt	-11.4%	nt	nt	-3.5%
Cc1cccc(C)c1NC(=O)COC(=O)CNC(=O)C1CCCCC1	3.0%	-19.9%	nt	-21.7%	nt	nt
Oc1ccc(Br)cc1-c1cc(-c2ccccc2Cl)[nH]n1	7.94µM*	4.15µM*	?	2.94µM*	-0.7%	-27.8%
CN1CC(c2ccc(Cl)c(Cl)c2)[C@@]2(COc3ccccc3C2=O)[C@@]12C(=O)Nc1ccccc12 (stereo not given in full)	11.2µM*	2.08µM*	nt	3.29µM*	-2.1%	nt
Cc1ccc(S(=O)(=O)Nc2c(C)cc([N+](=O)[O-])cc2C)cc1	2.2%	nt	-22.1%	nt	nt	-17.5%
SMILES	HCV inhibitor	Pf growth 96h	VACV mCherry inh	Pf growth 48h	NS1 function inh	VACV Venus inh
COc1ccc(-c2nc(C#N)c(NCc3ccccc3Cl)o2)cc1OC	?	0.586µM*	-23.0%	?	-2.4%	?
O=C(CSc1nnc2ccc(-c3ccncc3)nn12)Nc1ccc(F)cc1	16.3%	?	-9.8%	11.7µM*	nt	2.2%
Cc1ccc(NC(=O)c2cccc(Oc3ccc([N+](=O)[O-])cc3)c2)c(C(=O)O)c1	13.1%	-21.3%	nt	18.1%	-20.8%	nt
Cc1nn(Cc2ccc(Cl)cc2Cl)c(C)c1NC(=O)c1ccc(COc2cc(Cl)ccc2Cl)o1	?	?	?	?	18.9%	?
O=S(=O)(Cc1ccccc1)c1cnc2ccccc2n1	5.3%	nt	nt	10.4µM*	-15.4%	-12.0%
O=C1C(Cc2ccccc2)Nc2ncnc(N3CCN(c4ccccc4)CC3)c2N1Cc1ccc(Br)cc1 (stereo not given)	?	nt	?	nt	nt	-26.3%
COc1ccc(NC(=O)/C(Cl)=C(/Cl)S(=O)Cc2ccc(Cl)cc2)cn1 (stereo not given)	7.94µM*	?	5.62µM*	-35.9%	nt	7.94µM*
COc1ccc(N=C2S/C(=C\c3ccc(C)o3)C(=O)N2CC(C)C)cc1	-24.7%	3.29µM*	-10.5%	nt	0.9%	0.8%
CC(C)c1nc(=S)n(-c2ccccc2)[nH]1	8.3%	?	-8.9%	6.0%	9.9%	4.0%
COc1ccccc1NC(=O)N1CCN(c2ccc(F)cc2)CC1	-13.4%	2.33µM*	-13.2%	-20.6%	-2.7%	-3.4%
Cn1c(=NC(=O)c2ccc(S(=O)(=O)N3CCCc4ccccc43)cc2)sc2cc(F)ccc21	nt	nt	-7.2%	nt	nt	-10.8%
CCC(=O)Nc1nc2ccc(NC(C)=O)cc2s1	12.6%	50.6%	-17.1%	129.2%	-0.7%	-11.7%
COc1ccc(C(=O)Nc2cccc(-c3nc4ncccc4o3)c2C)cc1OC	9.8%	3.7µM*	nt	1.3%	4.1%	?
CC(=O)Nc1ccc2nc(-c3ccncc3)[nH]c2c1	11.4%	-1.8%	nt	nt	-4.4%	nt
CC(C)CC(NC(=O)CCCNC(=O)CCC(=O)OC1O[C@H]2OC3(C)CC[C@H]4[C@H](C)CCC(C1C)C24OO3)C(=O)O (stereo not given in full)	?	?	-17.9%	?	-55.2%	1.3%
CC(=O)N1CCN(c2ccc(NC(=O)c3ccc([N+](=O)[O-])o3)cc2Cl)CC1	?	5.22µM*	?	?	-14.7%	?
CCCCN1C=C(C(=O)OC)C(c2ccccc2C(F)(F)F)C(C(=O)OC)=C1	0.7%	0.522µM*	-3.9%	nt	-0.5%	-5.7%
CCCCOc1cccc(C(=O)Nc2ccc3oc(-c4cccnc4)nc3c2)c1	nt	nt	-19.6%	nt	nt	-15.4%
CSc1nc2c(cc1C#N)CCC2	18.0%	-8.1%	-10.6%	20.5%	1.4%	-12.4%
